Where “and” joins values, the source holds several entries; their conditions need not be identical. Equal entries are not always repeated. Records with an inconclusive call do not appear. A number with no mark means an inactive call. Calls of active or inactive are those of the source. Unless noted, calls follow the shape of the dose curve; as a rule, active = well fitted curve in the direction sought with a large enough effect in the repeat runs; inconclusive = weak or mixed curves; inactive = no such curve, though single readings can be large; an effect the other way counts as inactive or inconclusive.

Assay [1] can be described thus: qHTS assay to identify small molecule agonists of the vitamin D receptor (VDR) signaling pathway - cell viability counter screen (AID 743224). Also: nearly all actives have a fitted effect of over 50% in size. Also: potency is read from the fitted curve at half-maximal effect. An outline of the steps: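 Luminescence from CellTiter-Glo, read after 30 min at room temperature, reports viability of VDR-bla cells treated with compounds for 16 h at 37C in the wells used for the beta-lactamase FRET read.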
(Quantitative high-throughput screening tests each substance at several concentrations.)

Assay [2] in a line: qHTS assay to identify small molecule antagonists of the vitamin D receptor (VDR) signaling pathway - cell viability counter screen (AID 743225). Also: potency is read from the fitted curve at half-maximal effect; nearly all actives have a fitted effect of over 50% in size. In outline: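 VDR-UAS-bla HEK 293T cells were plated and incubated 4 h at 37C, then dosed with compound plus 3 nM (final) 1-alpha,25-dihydroxyvitamin D3 for 16 h. After the 2 h beta-lactamase read, viability in the same wells was read as CellTiter-Glo luminescence after 30 min at room temperature.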

The nature of assay [3]: qHTS assay to identify small molecule agonists of the endoplasmic reticulum stress response signaling pathway - cell viability counter screen (AID 1159517; calls by dose curve; also: nearly all actives have a fitted effect of over 50% in size; also: potency is read from the fitted curve at half-maximal effect). In outline: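 Cells, HeLa ESRE-bla; density, 1,500/well; dosing, 5 hr at 37 C, 5% CO2; readout, CellTiter-Glo luminescence after 30 min RT.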
Assay [4] can be described thus: qHTS assay to identify small molecule antagonists of the retinoid-related orphan receptor gamma (ROR-gamma) signaling pathway - cell viability counter screen (AID 1159520). Also: nearly all actives have a fitted effect of over 50% in size. Also: potency is read from the fitted curve at half-maximal effect. In outline:
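Cytotoxicity was read from cellular ATP (CellTiter-Glo luminescence) after 16 hr at 37 C with 1 uM doxycycline induction. The inducer was added 2 hr after compound transfer to Tet-on ROR gamma CHO cells.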

Assay [5] can be described thus: qHTS assay to identify small molecule antagonists of the retinoid acid receptor (RAR) signaling pathway - cell viability counter screen (AID 1159551). Also: nearly all actives have a fitted effect of over 35% in size. Also: potency is read from the fitted curve at half-maximal effect. In outline: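 Luminescent ATP quantitation (CellTiter-Glo) gave cell viability in C3RL4 cells exposed to test chemicals for 6 h at 37 C alongside 1 uM final retinol.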
The nature of assay [6]: qHTS assay to identify small molecule antagonists of the retinoic acid receptor (RAR) signaling pathway (AID 1159552; also: nearly all actives have a fitted effect of over 50% in size; also: potency is read from the fitted curve at half-maximal effect). In outline:
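Retinol signaling pathway inhibitors screened in C3RL4 RARE-luciferase reporter cells seeded overnight at 37 C, then compounds added with 1 uM (final) retinol as pathway substrate. After 6 hr at 37 C, luciferase luminescence read after 30 min at room temperature.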

The nature of assay [7]: qHTS assay to identify small molecule antagonists of the estrogen related receptor signaling pathway with the pleiotropic PPARgamma coactivator (PGC) cell viability counter screen (AID 1224822; also: series mostly up to about 46 µM). An outline of the steps: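 Cells: PGC/ERR, 2,000/well, 1536-well format. Pre-incubation 6 h, 37 C/5% CO2. Compound exposure 17.5 h, 37 C. Detection: CellTiter-Fluor, 30 min, fluorescence.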

In assay [8] the target is Nuclear receptor ROR-gamma (Homo sapiens) (UniProt P51449). In words: qHTS assay to identify small molecule antagonists of the retinoid-related orphan receptor gamma (ROR-gamma) signaling pathway (AID 1159521; also: nearly all actives have a fitted effect of over 50% in size; also: potency is read from the fitted curve at half-maximal effect). An outline of the steps: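 Tet-on ROR-gamma CHO cells with ROR response element-luciferase reporter; compounds added 2 hr before 1 uM doxycycline induction, then 16 hr at 37 C. Antagonism scored as decreased ONE-Glo luminescence.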

Assay [9] concerns the target Retinoic acid receptor RXR-alpha (Homo sapiens) (UniProt P19793). Description: qHTS assay to identify small molecule agonists of the RXR signaling pathway (AID 1159527; calls by dose curve; also: nearly all actives have a fitted effect of over 35% in size). An outline of the steps: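 GeneBLAzer RXR-alpha-UAS-bla HEK 293T cells in 2% charcoal-stripped FBS medium were exposed to compounds for 16 hr at 37 C in agonist mode. Beta-lactamase reporter read as 460/530 nm FRET ratio after 2 hr substrate loading.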

The nature of assay [10]: qHTS assay to identify small molecule agonists of the retinoic acid receptor (RAR) signaling pathway (AID 1159553). In outline: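 Luminescence from a RARE-driven luciferase reporter in C3RL4 cells served as the read-out, measured after 30 min with detection reagent at room temperature. Compounds in DMSO were applied for 6 hr at 37 C following overnight seeding.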
Assay [11] in a line: qHTS assay to identify small molecule agonists of the AP-1 signaling pathway - cell viability counter screen (AID 1159525; calls by dose curve; also: nearly all actives have a fitted effect of over 55% in size; also: potency is read from the fitted curve at half-maximal effect). An outline of the steps:
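Luminescent ATP readout (Cell Titer Glo, 30 min RT), normalised to DMSO and tetra n-octyl ammonium bromide controls. Cells were ME-180 AP-1-bla in 0.5% dialyzed FBS Opti-MEM, with a 5 h, 37 °C compound exposure.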

Assay [12] can be described thus: qHTS assay to identify small molecule agonists of the AP-1 signaling pathway (AID 1159526; calls by dose curve).
A short description of assay [13]: qHTS assay to identify small molecule antagonists of the estrogen related receptor (ERR) signaling pathway - cell viability counter screen (AID 1224818). Also: series mostly up to about 46 µM. An outline of the steps: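 Multiplexed counter screen to separate cytotoxic compounds from true ERR modulators. ERR cells received DMSO-dissolved compounds after a 6 h pre-incubation, were exposed 17.5 h at 37 C, then assayed with CellTiter-Fluor fluorescence.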

Assay [14] in a line: qHTS assay to identify small molecule agonists of the RXR signaling pathway - cell viability counter screen (AID 1159529). Also: nearly all actives have a fitted effect of over 50% in size. Also: potency is read from the fitted curve at half-maximal effect. In outline: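 RXR-alpha-UAS-bla HEK 293T cells in medium with 2% charcoal-stripped FBS were pre-incubated 5 hr, then compound-treated 16 hr at 37 C. Viability was read by CellTiter-Glo luminescence in the same wells as the beta-lactamase assay, with tetraoctyl ammonium bromide as positive control.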

The nature of assay [15]: qHTS assay to identify small molecule antagonists of the estrogen related receptor (ERR) signaling pathway from Tox21 library - cell viability counter screen (AID 1224834). Also: nearly all actives have a fitted effect of over 30% in size. Also: potency is read from the fitted curve at half-maximal effect. In outline: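 Fluorescence from CellTiter-Fluor gives the viability read-out, taken 30 min after reagent addition. Before that, ERR cells seeded 6 h earlier were incubated with compounds for 17.5 h at 37 C.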

Retinoic acid receptor RXR-alpha (Homo sapiens), sequence (P19793 whole entry, looked up): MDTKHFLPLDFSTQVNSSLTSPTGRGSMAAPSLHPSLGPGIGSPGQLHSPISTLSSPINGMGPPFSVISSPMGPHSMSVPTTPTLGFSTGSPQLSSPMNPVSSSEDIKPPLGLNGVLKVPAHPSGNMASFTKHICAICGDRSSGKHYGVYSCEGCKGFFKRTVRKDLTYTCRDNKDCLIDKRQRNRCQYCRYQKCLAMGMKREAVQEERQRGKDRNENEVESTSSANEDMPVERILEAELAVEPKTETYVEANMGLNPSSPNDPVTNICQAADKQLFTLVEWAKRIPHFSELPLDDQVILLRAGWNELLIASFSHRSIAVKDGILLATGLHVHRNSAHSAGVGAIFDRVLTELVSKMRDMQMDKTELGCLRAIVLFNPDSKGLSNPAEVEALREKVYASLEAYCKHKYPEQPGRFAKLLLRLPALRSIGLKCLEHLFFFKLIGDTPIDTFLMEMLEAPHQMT

Consider `CC(C)c1cccc(C(C)C)c1N1C(=O)c2ccc(O)cc2C1=O`, for which the Potency was 43.6 µM (active) in [1]; 49 µM (active) in [2]; 27.3 µM (active) in assay [4]; 61.1 µM (active) in [5]; 24.3 µM (active) in assay [6]. In addition, the Potency entry in assay [3] and in assay [7] was “inactive” in each case.

Turning to `NC(=O)c1nc(-c2cccc(-c3cc(F)ccc3OCC(F)(F)C(F)(F)F)c2)n[nH]1`, the Potency in assay [1] was 43.6 µM (active); in assay [3], 61.6 µM (active); in assay [8] it was 34.4 µM (active). For the same compound, the Potency entry in [9] and in assay [10] was “inactive” each time.

In the case of `C[n+]1c2cc(N)ccc2cc2ccc(N)cc21` (tested in a mixture with another compound), the Potency result in assay [3] and in assay [11] was “inactive” throughout. Moreover, the Potency in assay [6] is 23.7 µM (active).

For `CN(C)c1ccc(N=NS(=O)(=O)O)cc1`, the Potency entry in assay [1], in assay [3], in assay [12], in assay [5], in assay [6] and in [13] was “inactive” throughout. Moreover, the Potency entry in [7] is “inactive”. Also, in assay [8], the Potency is 4.33 µM (active).

As to `CCCCCCCCCCOCC(O)CN` (centres undefined), the Potency was 21.3 µM (active) in [3] and 26.6 µM (active) in [8]. Moreover, the Potency entry in assay [12] is “inactive”.

Take `CCCCC(CC)COC(=O)c1ccc(O)cc1` (centres undefined): the Potency is 21.8 µM (active) and 49 µM (active) in [1]; 49 µM (active) in assay [3]; 24.5 µM (active) and 49 µM (active) in [11]; 38.8 µM (active) and 49 µM (active) in [14]; 43.1 µM (active) in [15]. Moreover, the Potency entry in assay [6] and in [10] was “inactive” throughout.

For `CC(C)(C)c1cc(/C=C2\SC(=N)NC2=O)cc(C(C)(C)C)c1O`, the Potency was 49 µM (active) in assay [1], 43.6 µM (active) in assay [2], 54.9 µM (active) in assay [3] and 61.1 µM (active) in assay [15]. Besides, the Potency entry in assay [11], in assay [5] and in assay [10] was “inactive” throughout.

`CN1[C@@H]2CC[C@@H]1CC(OC(=O)C(CO)c1ccccc1)C2` (some centres undefined): the Potency result in assay [3], in assay [4], in [11], in assay [12], in assay [9] and in assay [5] was “inactive” throughout. Further, the Potency entry in assay [15] was “inactive”.

Take `Clc1ccccc1CN1CCc2sccc2C1`: the Potency entry in assay [1], in assay [3], in assay [4] and in assay [5] was “inactive” each time.

For the compound `CCCCCCCC(C)=O`, the Potency entry in [4], in [8], in assay [11], in [12], in [9] and in [14] was “inactive” in each case. Moreover, the Potency entry in [5], in [6] and in assay [15] was “inactive” each time.

Regarding `CS(C)(=O)=O`, the Potency result in [4], in [8], in assay [11], in assay [12], in [9] and in assay [14] was “inactive” throughout. In addition, the Potency result in [5], in assay [6] and in assay [15] was “inactive” throughout.

For the compound `CC1=CCC(=O)O1`, the Potency entry in [4], in assay [8], in assay [11], in assay [12], in assay [9] and in assay [14] was “inactive” in each case. Besides, the Potency result in assay [5], in assay [6] and in assay [15] was “inactive” each time.

With `CC1CNCC(C)O1` (centres undefined), the Potency entry in assay [4], in [8], in [11], in assay [12], in assay [9] and in assay [14] was “inactive” throughout. The Potency entry in assay [5], in assay [6] and in assay [15] was “inactive” throughout.

Regarding `CC(C)=CCCC(C)O` (centres undefined), the Potency entry in assay [4], in assay [8], in [11], in assay [12], in assay [9] and in assay [14] was “inactive” each time. Moreover, the Potency entry in [5], in assay [6] and in assay [15] was “inactive” each time.

Regarding `CC(=O)OC1CCCCC1`, the Potency entry in [4], in assay [8], in assay [11], in assay [12], in assay [9] and in [14] was “inactive” throughout. For the same compound, the Potency entry in assay [5] and in assay [6] was “inactive” each time.

Values taken from PubChem BioAssay (Tox21).
